Pf gamet viab: late stage P. falciparum gametocyte viability inhibitors, primary screen, ATP luminescence, HTS; P. falciparum stage V gametocytes, 24 h; inhibition, % at 10.9 µM; hit rate 0.065% among 150,000; AID 743093, 2013;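 active = inhibition above the mean plus 3 SD of compounds within the control limits, set per campaign, cut at about 38% in these data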;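 note: 0% = DMSO wells and 100% = medium only without gametocytes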
Mcl1-Bid inh: Mcl-1/Bid binding inhibitors, primary screen, biochemical, TR-FRET, 1536-well; Induced myeloid leukemia cell differentiation protein Mcl-1 (Homo sapiens), Q07820; TR-FRET Mcl-1/Bid-Dy647 peptide binding; inhibition, % at 21.7 µM; hit rate 0.97% among 220,000;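 active = compounds that cut the binding signal by more than half at the single screening dose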;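 note: His-tagged Mcl-1 with europium anti-His antibody binding Bid BH3 peptide; 0% = Mcl-1 plus peptide wells and 100% = peptide-only wells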
Target sequence (Q07820 whole entry, looked up): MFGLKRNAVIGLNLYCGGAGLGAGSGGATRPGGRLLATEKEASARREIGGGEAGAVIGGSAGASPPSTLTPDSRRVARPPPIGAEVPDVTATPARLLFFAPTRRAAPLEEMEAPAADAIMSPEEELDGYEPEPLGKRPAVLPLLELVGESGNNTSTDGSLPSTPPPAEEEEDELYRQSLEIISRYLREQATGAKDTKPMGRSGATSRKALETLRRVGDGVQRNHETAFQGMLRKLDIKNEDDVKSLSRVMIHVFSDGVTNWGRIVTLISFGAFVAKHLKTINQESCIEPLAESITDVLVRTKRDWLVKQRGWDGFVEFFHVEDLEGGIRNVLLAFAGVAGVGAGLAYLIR
Mcl-1 Bim block: inhibitors of Bim peptide binding to Mcl-1, primary screen, biochemical, bead-based flow cytometry, multiplex; Bim peptide-Mcl-1 binding; Induced myeloid leukemia cell differentiation protein Mcl-1 (Homo sapiens), Q07820; inhibition, % at 10 µM; hit rate 0.1% among 190,000; in the data active = inhibition above about 40%;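 note: 0% = no compound tracer wells and 100% = peptide blocker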
eIF4E-4G inh: eIF4E–eIF4G protein interaction inhibitors, primary screen, biochemical, uHTS, TR-FRET, eIF4GI fragment | inhibition, % at 21.7 µM | AID 782, 2007 | hit rate 0.37% among 220,000 | Eukaryotic translation initiation factor 4E (Mus musculus) + Eukaryotic translation … | TR-FRET eIF4E-eIF4GI(517-606) binding, 2 h;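 active = inhibition above about 30%, limit read from the data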;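 note: 0% = full FRET control wells and 100% = background wells lacking eIF4GI fragment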
Mcl1 Noxa PPI: Mcl-1/Noxa binding inhibitors, primary screen, biochemical, TR-FRET, 1536-well; inhibition, % at 21.7 µM; Induced myeloid leukemia cell differentiation protein Mcl-1 (Homo sapiens), Q07820; AID 1022, 2008; TR-FRET Mcl-1/Noxa peptide binding, 2 h; hit rate 1.5% among 220,000;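 active = compounds that cut the protein-peptide binding signal by more than 50% relative to plate controls in a single-dose test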;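 note: His-tagged Mcl-1 with rhodamine Noxa BH3 peptide and terbium anti-His antibody; 0% = Mcl-1 plus Noxa peptide wells and 100% = peptide-only wells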
14-3-3 Bad inh: inhibitors of 14-3-3 zeta/Bad binding, primary screen, biochemical, TR-FRET, bovine 14-3-3 zeta. hit rate 0.71% among 220,000. TR-FRET 14-3-3zeta/Dy647-pBad peptide displacement, 1 h. inhibition, % at 21.7 µM;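 active = inhibition above about 70%, limit read from the data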;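 note: 0% = full 14-3-3 plus peptide FRET controls and 100% = background without 14-3-3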
Target sequence (P63103 whole entry, looked up): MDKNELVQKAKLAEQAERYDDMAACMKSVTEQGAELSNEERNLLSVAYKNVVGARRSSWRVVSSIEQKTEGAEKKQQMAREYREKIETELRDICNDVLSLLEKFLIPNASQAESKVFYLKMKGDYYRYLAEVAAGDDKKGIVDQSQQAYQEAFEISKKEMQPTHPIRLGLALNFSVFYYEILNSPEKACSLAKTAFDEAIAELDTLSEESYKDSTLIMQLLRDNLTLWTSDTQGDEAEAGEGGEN
* marks the source's active call; other numbers are inactive results; i = inactive; x = not tested or not shown; [ ] = another dose, or the depositor's remark. Only some compounds are listed: those with a hit (about 2.7% of all), similar ones and a draw of the others.

SMILES	Pf gamet viab	Mcl1-Bid inh	Mcl-1 Bim block	eIF4E-4G inh	Mcl1 Noxa PPI	14-3-3 Bad inh
C/C=C(\C)CN1CCCC(CO)(Cc2ccccc2)C1 (configuration not stated)	-14	-5	0	-4	10	2
CCOC(=O)CSC1=N/C(=C\c2ccc(OC)c(OC)c2)C(=O)N1C	-17	-36	-3	i	16	74*[fluorescence artefact?]
CCOC(=O)N1CCC(n2c(SCC(=O)c3ccccc3)nc3ccsc3c2=O)CC1	-10	65*	0	-55	-203	15
O=C1CCCC(=O)C1=Cc1c[nH]c2ccccc12	4	-10	-2	-2	9	-2
O=C(CSc1nc2ncc(Br)cc2[nH]1)c1ccc([N+](=O)[O-])cc1	-10	-52	-4	-3	30	-4
O=C1c2ccc3c4c(ccc(c24)C(=O)N1CCCCO)C(=O)N(CCCCO)C3=O	18	8	0	7	26	96*
COC(=O)c1c(N)c2ccccc2[nH]c1=O	-2	18	-4	2	0	13
CCNC(=O)NC(=O)COC(=O)CCCSc1nc2ccccc2s1	10	-30	-2	-4	5	7
O=C(CN1CCOCC1)N/N=C/c1ccc(-c2cccc(Cl)c2Cl)o1	3	-2	x	4	21	77*
CC(=O)Nc1ccc(S(=O)(=O)NCCSc2ccccn2)cc1	2	8	3	47*[fluorescence artefact?]	14	39
Cc1ccc(NC(=O)CN2C(=O)N/C(=C/c3cc(C)n(-c4cccc(C(=O)O)c4)c3C)C2=O)cc1	8	-97	-1	35*	73*	35
CC(=O)Nc1ccc(S(=O)(=O)Nc2nc3ccccc3nc2Nc2ccc3ccccc3c2)cc1	11	-18	-17	2	32	0
O=C(c1ccc2c(c1)C(=O)N(CCCO)C2=O)c1ccc2c(c1)C(=O)N(CCCO)C2=O	-7	-9	-2	1	1	1
COc1ccc(-c2cc3ccccc3oc2=O)cc1NC(=O)c1ccc(Br)o1	x	60*	-17	-19	-70	43
CCCCCCC(=O)Oc1ccc(N2C(=O)CCC2=O)cc1	20	5	2	2	55*	2
COc1ccccc1C(=O)NC(=S)NNC(=O)c1sc2ccccc2c1Cl	-11	73*	-2	-5	48	38
CN(C)C(CNC(=S)Nc1cccc(Cl)c1)c1ccccc1 (configuration not stated)	1	-34	0	-1	10	-5
COc1ccc(C(C)=O)cc1CSCCC#N	-14	-38	2	5	3	-10
CCc1cc2c(NCc3ccco3)ncnc2s1	x	16	0	7	31	87*
CN1C(=O)C(N=Nc2ccccc2C(=O)O)N(C)C1=S (configuration not stated)	-7	53*	-1	-2	39	-19
CC12CCC(c3nnc(SCC(=O)Nc4cccc5ccccc45)nc31)C2(C)C (configuration not stated)	0	17	-3	6	x	3
O=C1/C(=C\c2ccco2)NC(=S)N1c1ccccc1	-7	-31	3	3	58*	1
COc1ccc(-c2cc(=O)oc3cc(OCC(C)=O)ccc23)cc1	0	-19	-1	0	-1	-25
Cc1cc(=O)oc2cc(OCC(=O)N/N=C/c3ccccc3[N+](=O)[O-])ccc12	x	63*	1	1	50	64
O=C(Nc1ccc2c(c1)OCO2)N1CCC(CO)(CC2CCCCO2)CC1 (configuration not stated)	17	-75	3	0	8	-6
SMILES	Pf gamet viab	Mcl1-Bid inh	Mcl-1 Bim block	eIF4E-4G inh	Mcl1 Noxa PPI	14-3-3 Bad inh
CN(C)C(CNC(=S)Nc1ccc(Cl)cc1)c1cccnc1 (configuration not stated)	5	-29	0	1	-3	-17
N#C/C(=C\c1cn(-c2ccccc2)nc1-c1cc2ccccc2o1)c1nc2ccccc2[nH]1	-11	18	0	7	59*	-3
Cc1nnc(Sc2c(N)n(C)c(=O)[nH]c2=O)s1	x	100*	-1	6	19	-15
O=C(CN1C(=O)CSc2ccc(S(=O)(=O)N3CCOCC3)cc21)NCc1cccnc1	-4	-7	-6	-2	54*	-2
COc1ccc(OC)c(/C=N\NC(=O)CSc2nnc(CCCc3ccc(OC)c(C)c3)o2)c1	x	-10	-4	2	-1	-4
Cc1ccc(OC(C)C(=O)N=Nc2c(O)[nH]c3ccc([N+](=O)[O-])cc23)cc1 (configuration not stated)	5	-9	-2	2	-2	-8
COc1ccc(OC)c(CNC(=O)C2CCN(S(C)(=O)=O)CC2)c1	-22	-1	4	0	0	-3
Cc1cc(NC(=O)NN2CCOCC2)nn1-c1c(Cl)cc(Cl)cc1Cl	1	-6	x	-2	7	-11
CC1=NN(C(N)=S)C(=O)C1N=Nc1ccc(O)cc1 (configuration not stated)	-1	-39	3	-2	78*	-10
CC(=O)C(C(C)=O)c1c(Cl)c(O)c(O)c2c(C(=O)c3ccccc3)coc12	x	1	0	-2	56*	12
COc1ccc(S(=O)(=O)NCC2CCCN(C(=O)CSC)C2)cc1 (configuration not stated)	-12	x	x	x	x	x
Cc1cccc(N(C)S(=O)(=O)c2ccc3[nH]cc(C(=O)N4CCOCC4)c(=O)c3c2)c1	-43	51*	-1	9	50	33
COc1ccc(-c2ccc(/C=N/NC(=O)c3cccnc3)o2)c([N+](=O)[O-])c1	x	38	1	12	74*	79*[fluorescence artefact?]
CCCS(=O)(=O)N1CCN(Cc2ccccc2OCC)CC1	x	41	0	-1	3	29
CCn1c(=N)c(S(=O)(=O)c2ccccc2)cc2c(=O)n3ccccc3nc21	16	9	2	-3	19	79*
Cn1c(CSCc2ccc(Cl)cc2)nnc1SCC(=O)Nc1nc2ccccc2s1	24	62*	-1	-33	1	-6
O=C(CN1C(=O)C2C3C=CC(C3)C2C1=O)N1CCc2ccccc2C1 (configuration not stated)	-12	-4	0	-8	-24	6
COc1cc(C2Nc3cccc4cccc(c34)N2)cc(OC)c1O	x	10	12	14	100*	-12
CCCNC(=O)c1ccc(CN2CCOCC2)cc1	3	-31	1	-2	10	-15
CCN1CCCc2cc(CN(CCN3CCOCC3)C(=S)Nc3ccccc3C)ccc21	-18	-99	-1	0	72*	-6

Compound activity as filed in PubChem BioAssay.
